Screens as filed in PubChem BioAssay.
Most compounds without a hit are left out; they make up all but 2% or so of the library.
NadD inh = NadD (S. aureus) enzyme inhibition; purified NadD enzyme, colorimetric absorbance read-out; inhibition, % at 20 µM; actives 0.78% (n = 360,000); AID 602399; in the data active = inhibition above about 26%
Neddyl block = inhibitors of human cullin neddylation | P61081+Q13564 | TR-FRET cullin neddylation, biochemical | inhibition, % at 25 µM | actives 0.58% (n = 360,000); in the data active = inhibition above about 36%
Target sequence (P61081 whole entry, looked up): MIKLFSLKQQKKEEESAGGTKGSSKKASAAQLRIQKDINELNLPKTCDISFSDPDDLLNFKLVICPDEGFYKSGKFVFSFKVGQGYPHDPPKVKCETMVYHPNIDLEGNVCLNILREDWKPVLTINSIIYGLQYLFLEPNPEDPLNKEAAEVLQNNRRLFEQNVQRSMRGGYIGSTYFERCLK
Target sequence (Q13564 whole entry, looked up): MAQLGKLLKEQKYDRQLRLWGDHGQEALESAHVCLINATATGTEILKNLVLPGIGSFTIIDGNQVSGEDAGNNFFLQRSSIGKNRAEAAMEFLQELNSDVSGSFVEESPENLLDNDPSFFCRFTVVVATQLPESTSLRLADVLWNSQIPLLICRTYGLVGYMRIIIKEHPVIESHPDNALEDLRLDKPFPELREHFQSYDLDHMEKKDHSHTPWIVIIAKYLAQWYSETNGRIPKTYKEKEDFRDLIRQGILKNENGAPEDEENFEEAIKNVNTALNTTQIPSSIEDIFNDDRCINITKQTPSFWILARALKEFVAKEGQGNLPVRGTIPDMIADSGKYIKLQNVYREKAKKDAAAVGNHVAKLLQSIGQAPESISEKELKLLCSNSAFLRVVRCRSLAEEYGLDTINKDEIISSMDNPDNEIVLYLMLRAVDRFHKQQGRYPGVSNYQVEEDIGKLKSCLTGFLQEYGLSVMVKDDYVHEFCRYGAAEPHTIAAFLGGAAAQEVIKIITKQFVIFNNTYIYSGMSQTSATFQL
ARNT TACC3 PPI = disruptors of human ARNT/TACC3 interaction; inhibition, % at 9.99 µM; AlphaScreen His-ARNT PAS-B/GST-TACC3 binding, luminescence; TACC3 fragment carries E629A point mutation; actives 0.66% (n = 390,000); Q9Y6A5; AID 623870;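 active = mean inhibition of replicates at least 50% and at least half of replicates each reaching 50%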
DAGLB inhibitor = blocks human DAGLB lipase activity; AID 504411; HEK293T DAGLB membrane lysate, EnzChek fluorogenic substrate; Q8NCG7; actives 0.059% (n = 340,000); inhibition, % at 5.17 µM; in the data active = inhibition above about 34%
sPLA2-III inh = Blocks human group III sPLA2 activity; QFRET BODIPY PC-A2 liposome hydrolysis, fluorescence; actives 0.56% (n = 370,000); Q9NZ20; inhibition, % at 12.2 µM;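 active = inhibition above mean plus 3 SD of compounds lying within the high and low control bounds, cut at about 19% in these data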
NadD conf = NadD (S. aureus) inhibition, single concentration confirmation; shares compounds with NadD inh; purified S. aureus NadD, colorimetric enzyme assay; inhibition, % at 20 µM; actives 13% (n = 2,000); AID 624309; in the data active = inhibition mostly above about 42%, no sharp cut-off; inactive = mostly below about 42%
Numbers stand for hits; . = inactive; / = no result shown; ! = not active in a repeat.

SMILES	NadD inh	Neddyl block	ARNT TACC3 PPI	DAGLB inhibitor	sPLA2-III inh	NadD conf
Cc1noc(C)c1S(=O)(=O)Nc1ccc2c(c1)C(=O)N([C@@H](C)CO)C[C@@H](C)[C@@H](CN(C)CC1CCCCC1)O2	/	/	.	/	/	/
O=C1Nc2cc(C(=O)NCCN3CCCCCC3)ccc2S/C1=C\c1ccccc1	44	.	.	.	.	.
CC(/C=N/NC(=O)c1nnn(-c2nonc2N)c1CN1CCCCC1)=C\c1ccccc1	.	.	.	.	.	/
O=C(C[C@H]1C[C@H](C(=O)N2CCOCC2)[C@@]2(CCC3CCCC3)c3[nH]c4cc(-c5ccco5)ccc4c3CCN2C1=O)NCCC1=CCCCC1	29	/	.	.	/	.
C[C@@H]1CN([C@@H](C)CO)C(=O)c2cc(NC(=O)Nc3cccc4ccccc34)ccc2O[C@@H](C)CCCCO[C@H]1CN(C)S(=O)(=O)c1cccs1	/	/	.	/	/	/
COc1cc(Cc2nccc3cc(OC)c(OC)cc23)c(NC(C)=O)cc1OC	.	.	.	.	.	/
c1cncc(-c2nnc(-c3cccnc3)nn2)c1	.	.	.	.	.	/
Cc1noc(C)c1NC(=O)N(C)C[C@@H]1OCCCC[C@H](C)Oc2ccc(NC(=O)Nc3ccc(F)cc3)cc2C(=O)N([C@@H](C)CO)C[C@H]1C	/	/	.	/	/	/
O=C(CSc1nnc(-c2ccccn2)n1Cc1ccco1)c1ccc(-c2ccccc2)cc1	50	.	/	.	.	.
Cc1nonc1NC(=O)CSc1nc2cc(Cl)ccc2c2c1CCCC2	30	.	.	.	/	.
Cc1cc(O)c(/C=N/OCc2ccc(Cl)cc2Cl)c(=O)o1	.	.	.	.	.	/
O=C1NC[C@H](Cc2ccc(O)cc2)N(C[C@@H]2CCCN2C[C@H](Cc2ccc(O)cc2)N2C[C@H](Cc3ccccc3)N(CC3CCCCCC3)C(=O)C2=O)C1=O	45	.	/	/	.	.
COc1cc(NC(=O)CSc2ncnc3sc4c(c23)CCC(C)C4)c(C(=O)O)cc1OC (configuration not stated)	36	.	.	.	.	.
CCN(CC)C(=O)COC(=O)c1cc(-c2ccco2)nc2ccccc12	31	.	.	.	.	.
C[C@@H]1CN([C@H](C)CO)C(=O)Cc2cc(NC(=O)Nc3cccc4ccccc34)ccc2O[C@@H]1CN(C)Cc1ccc2c(c1)OCO2	/	/	.	/	/	/
C#CCOCCOCCOCCNc1nc(N2CCN(C(=O)[C@H](CCCCN)n3cc(CN)nn3)CC2)nc(N2CCN(C(=O)[C@H](CCCCN)n3cc([C@@H](N)[C@H](C)CC)nn3)CC2)n1	.	.	.	.	.	/
O=C(CN1c2ccccc2Sc2ccccc21)NNC(=S)Nc1ccc(Cl)cc1Cl	37	.	.	.	.	51
COC(=O)N=Nc1c(O)[nH]c2ccc(Br)cc12	.	.	.	.	.	/
Cc1ccc(N2CSC3=C(C#N)C(c4cccs4)CC(=O)N3C2)cc1 (configuration not stated)	31	.	.	.	.	.
O=C(C[C@H]1CC[C@H](NC(=O)c2ccccc2)[C@H](CO)O1)NCc1ccncn1	/	/	.	/	/	/
COc1ccccc1-c1cn(CC[C@H]2CC[C@@H](NC(=O)Cc3ccccn3)[C@H](CO)O2)nn1	/	/	.	/	/	/
COc1cccc(=O)c2c(C)n(CC(=O)c3ccccc3)c(C)c12	45	.	.	.	.	.
O=[N+]([O-])c1ccc(N2CCN(S(=O)(=O)c3ccc(Cl)cc3)CC2)cc1NCc1cccnc1	32	.	/	.	.	.
CO[C@H]1CN(C)C(=O)c2ccc(NC(=O)NC(C)C)cc2OC[C@@H](C)N(C(=O)C2CCC2)C[C@@H]1C	/	/	.	/	/	/
COc1ccc(-c2cc(C(=O)Nc3cc(OC)cc(C(=O)Nc4cccc(C(F)(F)F)c4)c3)[nH]n2)cc1	40!	.	.	.	.	.
SMILES	NadD inh	Neddyl block	ARNT TACC3 PPI	DAGLB inhibitor	sPLA2-III inh	NadD conf
CC1CCCCN1c1nnc(NC(=O)c2cc(-c3ccc(Br)cc3)on2)s1 (configuration not stated)	31	.	/	.	.	.
Nc1ccc2nc(CCCCCCc3nc4ccc(N)cc4[nH]3)[nH]c2c1	50	.	.	.	.	.
CN(C)C(=O)C[C@H]1C=C[C@H](NC(=O)C2CCC2)[C@H](CO)O1	/	/	.	/	/	/
O=C(Nc1nc(-c2ccco2)c(-c2ccco2)s1)c1ccc(F)cc1F	41	.	.	.	.	.
COc1ccc(NC(C)=O)cc1NC(=O)CSc1nnc(-c2ccccn2)n1C	.	.	.	.	.	/
CCCC#Cc1ccc2c(c1)O[C@@H](CN(C)C(=O)C1CC1)[C@H](C)CN([C@H](C)CO)S2(=O)=O	/	/	.	/	/	/
CC(=O)N1[C@H](C(=O)NCc2ccccc2F)[C@@H](CO)[C@@H]2Cn3c(ccc(-c4ccccc4)c3=O)[C@@H]21	/	/	.	/	/	/
O=C(O)c1cccc(S(=O)(=O)Nc2ccc([N+](=O)[O-])cc2O)c1	.	.	.	.	.	/
O=C1NC[C@H](Cc2ccccc2)N(C[C@H]2CCCN2C[C@H](Cc2ccc(O)cc2)N2C[C@H](Cc3ccc(O)cc3)N(CC3CCCCCC3)C(=O)C2=O)C1=O	33	.	.	.	.	.
COc1ccc(S(=O)(=O)Nc2ccc3c(c2)CC(=O)N([C@H](C)CO)C[C@H](C)[C@@H](CN(C)S(=O)(=O)c2ccc(C)cc2)O3)cc1	/	/	.	/	/	/
Brc1ccc(-c2ccc(/C=N/Nc3nncc(-c4ccccc4)n3)o2)cc1	29	.	/	.	.	.
Cc1ccc(S(=O)(=O)N[C@@H]2CC[C@H](CCn3cc(C4CC4)nn3)O[C@H]2CO)cc1	/	/	.	/	/	/
Nc1ccc(Cc2ccc(N)c(O)c2)cc1O	37	.	.	.	.	.
O=C(O)c1cccc(OCCN2CCCC2=O)c1	.	.	.	.	.	/
O=C(/C=C/c1ccc(Cl)c([N+](=O)[O-])c1)Nc1ccc(N2CCCC2)cc1	42	.	.	.	.	.
Cc1ccc(/C=c2\sc3nc(-c4ccccc4Br)nn3c2=O)o1	26	.	.	.	.	.
C[C@@H]1CN([C@H](C)CO)S(=O)(=O)c2ccc(C#Cc3cccnc3)cc2O[C@@H]1CN(C)C	/	/	.	/	/	/
COc1cccc(-c2ccc3n(c2=O)C[C@H]2[C@H](CO)[C@@H](C(=O)N(C)C)[C@@H]3N2Cc2cncnc2)c1	/	/	.	/	/	/
COc1ccc(COc2cc(-c3cccc(OC)c3)nc3ccc(NC(=O)c4ccc(N(C)C)cc4)cc23)cc1	.	.	.	.	/	/
C[C@@H]1CCCCO[C@@H](CN(C)S(=O)(=O)c2cccs2)[C@H](C)CN([C@@H](C)CO)C(=O)c2cc(NC(=O)Nc3ccccc3)ccc2O1	/	/	.	/	/	/
CCc1ccc(C2CC(=O)N3CN(c4ccccc4)CSC3=C2C#N)cc1 (configuration not stated)	64	.	.	.	.	.
COc1cc(Cl)c(C)cc1NC(=O)CSc1sc2c(O)cc(=O)[nH]c2c1C#N	42	.	/	.	.	.
O=C(COC(=O)c1cc(-c2ccco2)nc2ccccc12)NCc1ccccc1	46	.	.	.	.	.
